Source: publication PMC12136788
Over roughly 5,800 sequences, “enrichment r” has its median near 0.68; the highest 2% begin near 11. Only a sample is shown.

T1: UNK ZnF1-6 (called full-length) (human, UniProt Q9C0B0 30-357)
T1 sequence: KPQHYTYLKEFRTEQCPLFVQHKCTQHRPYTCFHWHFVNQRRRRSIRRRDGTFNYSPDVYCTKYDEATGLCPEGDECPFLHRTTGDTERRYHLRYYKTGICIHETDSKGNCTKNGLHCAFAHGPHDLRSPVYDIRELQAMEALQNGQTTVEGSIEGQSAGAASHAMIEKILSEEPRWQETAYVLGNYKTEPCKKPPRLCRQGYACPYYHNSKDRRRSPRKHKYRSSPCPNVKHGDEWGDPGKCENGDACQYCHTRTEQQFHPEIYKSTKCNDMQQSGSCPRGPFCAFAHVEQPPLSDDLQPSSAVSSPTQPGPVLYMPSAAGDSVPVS

B1: chr12:76028832:76028933:-|3pUTR|ENSG00000139289|msi1|total|mutant (ssRNA)
RNA: GGGAGUUCUACAGUCCGACGAUCAAAGGAAAAGACUGGAUAAACACAGGAUUUUCAGUAAGAAAACAACCCCAGUCUUGUCUCCGAAGCCACUUGUUGAGGAGUCUGUUGGGGGAAAAAAGAGGAUAUGCUUUUAAAGGCCGACAACAGAGGAUUGAGCAUCA
B2: chr3:27418507:27418620:-|CDS|ENSG00000033867|unk|FALSE|bound_elsewhere (ssRNA)
RNA: GGGAGUUCUACAGUCCGACGAUCUGAUGUAGCUUAUAAAGCAAAAGACAGAAAUGACCUCUUAUCUGGAAUUGAUGAAUUUUUAGAUCAAGUAACUGUCCUACCUCCAGGAGAGUGGGAUCCUUCUAUACGCAUAGAACCACCCAACAGAGGAUUGAGCAUCA
B3: chr11:35619468:35619569:+|CDS|ENSG00000179431|unk|FALSE|unique (ssRNA)
RNA: GGGAGUUCUACAGUCCGACGAUCCCCCCUCCGGGAUGCCGGGGGUGAGCUGGCCAACCUCAGCCAGGCGGAGCUGGUGGACCUAGUACAAUGGACCGACUUAAUCCUUUUCGACUACCUGACGGCCAACUUCGACCGGCUCGUCAACAGAGGAUUGAGCAUCA
B4: chr5:91369659:91369760:-|3pUTR|ENSG00000113369|msi1|total|mutant (ssRNA)
RNA: GGGAGUUCUACAGUCCGACGAUCUCAGCAUUUUCCAAGGUACCAAGUGUACUUAUUUUGUUGUUGUUGUUGUUGUUGUAUUUCCGAAGGAAUUCAGCUCUGAUGUUUUUAAAGAAAACCAGCAUCUCUGAUGUUGCAACAUACCAACAGAGGAUUGAGCAUCA
B5: chr9:35056615:35056731:-|3pUTR|ENSG00000165280|msi1|FALSE|unique (ssRNA)
RNA: GGGAGUUCUACAGUCCGACGAUCCCCUAUCCAACCUGGGUAGGUGGGUAGGGGCCACAGUUGCUGGAUGUUUAUAUAGAGAGUAGGUUGAUUUAUUUUACAUGCUUUUGAGUUAAUGUUGGAAAACUAAUCACAAGCAGUUUCCAACAGAGGAUUGAGCAUCA
B6: chr6:149379354:149379455:+|CDS|ENSG00000055208|msi1|FALSE|bound_elsewhere (ssRNA)
RNA: GGGAGUUCUACAGUCCGACGAUCAGGGGUGGUGUCCCCUACCUUUGAACUUACAAAUCUUCUUAAUCAUCCUGAUCAUUAUGUAGAAACCGAGAAUAUUCAGCACCUCACGGACCCUACAUUAGCACAUGUGGAUAGAAUAAGCAACAGAGGAUUGAGCAUCA
B7: chr17:81921741:81921842:-|3pUTR|ENSG00000197063|msi1|total|mutant (ssRNA)
RNA: GGGAGUUCUACAGUCCGACGAUCAAUUAUAUGUUUAAAAGUUAAAGAAAAAAGAGCUGCAGAGUAUUUAUAAAACUGUCUUUCCGAAAAAAAACAAGCAAGAAGACCAUUUGACCAUAUGAAUGGAAAAGGGAAGAAAGUAUACAACAGAGGAUUGAGCAUCA
B8: chr1:110947961:110948399:-|CDS|ENSG00000121931|control|control|control (ssRNA)
RNA: GGGAGUUCUACAGUCCGACGAUCAAGUCAUUUCUUCAAUAAAAAUUAUACCGAAGAUAUUUUCCCAGUGACACCACCGGAGUUAGAAGAAACCAUUCGAGAUGAAAAAAUAAGAAGACUUAAGCAGGUGCUGAGAGAGAAAGACAACAGAGGAUUGAGCAUCA
B9: chrX:153456492:153456651:-|CDS|ENSG00000213397|control|control|control (ssRNA)
RNA: GGGAGUUCUACAGUCCGACGAUCAUGGAGCACUUCGAGGACACCAGGGAGAAGAACGAGGCCUUGCUGGGGGAGCUCUUCUCUAGCCCCCACCUGCAGAUGCUCCUGAAUCCAGAGUGCGACCCGUGGCCCCUGGACAUGCAGCAACAGAGGAUUGAGCAUCA
B10: ENSG00000130720:stop:overlap|stop_codon|ENSG00000130720|stop_codon|NA|stop_codon (ssRNA)
RNA: GGGAGUUCUACAGUCCGACGAUCGCUGGCAGUACUCACUCAAGUUCUCUGAGAUGAAGAUCCGGCCGGUCCGGGAGGACCGCUAGACUGGUGCACCUUGUCCUUGGCCCUGCUGGUCCCUGUCGCCCCAUCCCCGACCCCACCCAACAGAGGAUUGAGCAUCA
B11: chr3:89481969:89482070:+|3pUTR|ENSG00000044524|msi1|total|mutant (ssRNA)
RNA: GGGAGUUCUACAGUCCGACGAUCAUAUGUGUUUACUUUAAACUUGUCUUUUCAAAAUAUUACUCAGUUUAUGUUGUACAAUGCCGAUGGCCUCUUACUAAUGUAAAAUGAUUUGCCGUGGAAACAUUUAUAUUUUUAUAAUAACAACAGAGGAUUGAGCAUCA
B12: chr4:123402332:123402450:+|CDS|ENSG00000164056|unk|total|mutant (ssRNA)
RNA: GGGAGUUCUACAGUCCGACGAUCGACGAAGGGGAUUCCUAUUCAGAUAAUCCUUGCUCCUGUUCACAAUCACACUGCUGCUCCCGAUACCUGUGUAUGGGAGCCAUGUCUUUAUUUUUACCUUGCUUACUCUGUUAUCCUCCUCAACAGAGGAUUGAGCAUCA
B13: chr1:198253062:198253183:+|CDS|ENSG00000151414|unk|total|mutant (ssRNA)
RNA: GGGAGUUCUACAGUCCGACGAUCAUGGGCUAUAAUACAUCCGCCAACUUUCGAACCGAAAAGAAAAUUGGUCGCGGACAAUUCCGUGAAGUUUACCGAGCAGCCUGUCUCUUGGAUGGAGUACCAGCCGCUUUAAAAAAAGUGCAACAGAGGAUUGAGCAUCA
B14: chr6:144852070:144852171:+|3pUTR|ENSG00000152818|unk|FALSE|unique (ssRNA)
RNA: GGGAGUUCUACAGUCCGACGAUCAAGUCCUUAAUAGUUCUUGAAACUCCUAGUUGUUUUCUUGUUGAAAGCAGACACACAUUUAGUGCACGGCUUAUUUUACCUUUCGGGUGAAAGAUCAGAUGUUUUUAUACCCUUCACUUGCAACAGAGGAUUGAGCAUCA
B15: chr22:36281679:36281692:-|3pUTR|ENSG00000100345|msi1_unk|total|mutant (ssRNA)
RNA: GGGAGUUCUACAGUCCGACGAUCUCUUGUGUCUACUCCCGGACUGGGCCCGAGGGUGGUUUACCUGCACCGUUGACUCAGUACCGUUUAAAAAUCUGCCACCUGCACAGGUAUUUUUGAAAGCAAAAUAAGGUUUUCUUUUUUCAACAGAGGAUUGAGCAUCA
B16: chr7:137227872:137228000:-|3pUTR|ENSG00000105894|msi1_unk|total|mutant (ssRNA)
RNA: GGGAGUUCUACAGUCCGACGAUCGGAACAUAAAAAGGACAUCAGCAAACAGGAUCAGUUAACUAUUGCAUUUAUAUGUACCGCCGGCUUUGUAUUCAAAAAUUAUCUACCGCUAAGUACACAAUAAGCAAAAACAAAAAGAAACAACAGAGGAUUGAGCAUCA
B17: ENSG00000165476:stop:overlap|stop_codon|ENSG00000165476|stop_codon|NA|stop_codon (ssRNA)
RNA: GGGAGUUCUACAGUCCGACGAUCAAGAGGUGCGGUACGGGUCACUAAAAUACAAAGUGAAGAAACGACCACAAGUGUAUUUUUAGUCAUCUACACGUCAAAUAUCCCAAGACAGAUUAUGCUAAAUACAUCGACUUCAUCUUCCAACAGAGGAUUGAGCAUCA
B18: ENSG00000138660:stop:overlap|stop_codon|ENSG00000138660|stop_codon|NA|stop_codon (ssRNA)
RNA: GGGAGUUCUACAGUCCGACGAUCCUGUAUUAGAACUGUCUGAUUCUGGCAUAAGGCAUUCUGACACAGAUCAACAGACUCGAUAGGGUAAAAUUGUGUGACCUUGUUUAUCAGUUAUGACCAAAUGUUAAAAACCAACUAGAACAACAGAGGAUUGAGCAUCA
B19: chr3:11557161:11557262:-|3pUTR|ENSG00000144560|msi1|total|mutant (ssRNA)
RNA: GGGAGUUCUACAGUCCGACGAUCCCUCUGACUUUAUACUGUUAUUACUGCAUUUAUUAUUUGCUAUAUUAACCGCUACUAACCCGAAAUCCGAUGAAGCAAGCAUGACAGACACAGCUGUGGAGGUCACAGCUGCUCCUUUUUCAACAGAGGAUUGAGCAUCA
B20: ENSG00000198589:be:win_7201|CDS|ENSG00000198589|bound_else_gene|NA|bound_elsewhere_windowed (ssRNA)
RNA: GGGAGUUCUACAGUCCGACGAUCGAGAGUGAAUUUGUUUCCUGCCAGCUUCACCAAUGGAUUGAUCUCAUUUUUGGCUAUAAACAGCAAGGACCAGAAGCUGUCCGAGCCCUCAAUGUGUUCUAUUACUUGACCUAUGAAGGACAACAGAGGAUUGAGCAUCA
B21: ENSG00000124766:be:win_1851|3pUTR|ENSG00000124766|bound_else_gene|NA|bound_elsewhere_windowed (ssRNA)
RNA: GGGAGUUCUACAGUCCGACGAUCAGAGACUUGAAGGAGUCUCCCCCUUCCUGCAUCACCACCUUGGUUUUGUUUUAUUUUGCUUCUUGGUCAAGAAAGGAGGGGAGAACCCAGCGCACCCCUCCCCCCCUUUUUUUAAACGCGCAACAGAGGAUUGAGCAUCA
B22: chr9:125236489:125236593:-|3pUTR|ENSG00000044574|msi1_unk|total|mutant (ssRNA)
RNA: GGGAGUUCUACAGUCCGACGAUCUGCCGACACUGAUCUGCCCGUGCUGUAAUAUUGUAAAUACUGGACUCAGGAACUUUUGUCCGGAAAAAAUUGAAAGAACUUAAGUCUCGAAUGUAAUUGGAAUCUUCACCUCAGAGUGGACAACAGAGGAUUGAGCAUCA

The binders below were run against T1, UNK ZnF1-6 (called full-length) (assay: nsRBNS (natural sequence RNA bind-n-seq); RBNS binding buffer (assumed for nsRBNS): 25 mM Tris pH 7.5, 150 mM KCl, 3 mM MgCl2, 0.01% Triton X-100, 500 ug/ml BSA, 20 U/ml SUPERase-In, 4 C; UNK is unkempt and MSI1 is Musashi-1; names of the RNAs are library labels; protein concentration not given here; high values mean tight binding).

Binder	binding signal [enrichment R]
B1	0.52
B2	0.413
B3	0.618
B4	0.292
B5	0.815
B6	0.615
B7	0.865
B8	0.797
B9	0.759
B10	1.34
B11	0.702
B12	0.585
B13	0.411
B14	0.969
B15	0.546
B16	0.517
B17	0.648
B18	0.713
B19	0.51
B20	0.478
B21	0.704
B22	0.446
